In PubChem BioAssay (NCI) one finds growth data, which are given here for seven compounds.

Among the test systems are HCT-15 colon; HT29 colon; SNB-75 CNS; SNB-19 CNS; U251 CNS; PC-3 prostate; SK-MEL-5 melanoma; UACC-62 melanoma; LOX IMVI melanoma; SK-MEL-28 melanoma; SK-MEL-2 melanoma; EKVX NSCLC; SN12C renal; UO-31 renal; TK-10 renal; ACHN renal; CAKI-1 renal; A498 renal; CCRF-CEM leukemia; MOLT-4 leukemia.
Test in all cases: NCI-60 one-dose screen, 48 h (100 = growth as untreated, 0 = no growth, -100 = all killed)
Settings in all cases: 10 µM unless noted

Structures are written as SMILES. Compounds without any hit were thinned out: in the full panel of roughly 83,000, 20% have a hit.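 In brief: 96-well plates, 48 h treatment, single concentration, percent growth endpoint.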 Unmarked numbers belong to inactive results. The source made the active and inactive calls. The calls were made as follows: active = growth percent below 10; inactive = the rest.

As to `CCCCSc1ccc2nc(-c3ccc(OCCCN=C(N)N)cc3)cn2c1`, the growth is 92.7% with HCT-15 colon; 53% in the assay with HT29 colon; 22.5% in the assay on SNB-75 CNS; 24.5% with SNB-19 CNS; 13.1% in the assay on U251 CNS; 54% in the assay on PC-3 prostate. Besides, the growth in the assay with SK-MEL-5 melanoma is 52.8%; with UACC-62 melanoma it was 52%; in the assay on LOX IMVI melanoma, 61.3%; with SK-MEL-28 melanoma it was 38.3%; in the assay with SK-MEL-2 melanoma, 48.4%; in the assay with EKVX NSCLC, 95.6%. In addition, the growth with SN12C renal was 88.3%; in the assay with UO-31 renal it was 76.6%; in the assay on TK-10 renal, 110%; in the assay on ACHN renal, 89.2%; in the assay with CAKI-1 renal, 62.3%; in the assay on A498 renal, 89.4%. Further, the growth in the assay with CCRF-CEM leukemia is 53.4%; with MOLT-4 leukemia, 53.1%.
For the compound `O=C(Cc1ccc(F)cc1)c1ccccc1`, the growth with HCT-15 colon was 108%; with HT29 colon, 109%; in the assay on SNB-75 CNS it was 100%; in the assay with SNB-19 CNS, 109%; with U251 CNS it was 106%; in the assay on PC-3 prostate it was 91.4%. Further, the growth in the assay on SK-MEL-5 melanoma is 110%; in the assay with UACC-62 melanoma, 106%; in the assay on LOX IMVI melanoma it was 102%; in the assay with SK-MEL-28 melanoma, 114%; in the assay on SK-MEL-2 melanoma, 114%; with EKVX NSCLC, 113%. Moreover, the growth in the assay on SN12C renal was 99.4%; in the assay with UO-31 renal, 95.6%; with TK-10 renal it was 104%; with ACHN renal it was 110%; with CAKI-1 renal, 106%; in the assay with A498 renal, 99.8%. Besides, the growth with CCRF-CEM leukemia was 88%; in the assay with MOLT-4 leukemia, 93.1%.
Consider `CC(=NCc1ccccc1)c1ccc(O)cc1O`, for which the growth was 101% in the assay on HCT-15 colon; 104% with HT29 colon; 83.2% in the assay with SNB-75 CNS; 103% in the assay on SNB-19 CNS; 101% with U251 CNS; 81.7% with PC-3 prostate. Further, the growth was 95% in the assay with SK-MEL-5 melanoma; 88.1% with UACC-62 melanoma; 94.1% in the assay on LOX IMVI melanoma; 103% with SK-MEL-28 melanoma; 107% with SK-MEL-2 melanoma; 111% in the assay with EKVX NSCLC. Further, the growth in the assay with SN12C renal is 91.8%; in the assay on UO-31 renal, 81.7%; in the assay on TK-10 renal, 92.8%; in the assay on ACHN renal, 96.6%; in the assay with CAKI-1 renal it was 107%; in the assay with A498 renal, 100%. Moreover, the figures for the growth in the assay with CCRF-CEM leukemia and in the assay with MOLT-4 leukemia were 85% and 89.7%, respectively.
On to `OCCN1CCN(c2cc(-c3cccc(OC(F)(F)F)c3)nc3ccc(N4CCCC4)cc23)CC1`, for which the growth is 10.9% with HCT-15 colon; 5.34% (active) in the assay with HT29 colon; 53.5% in the assay on SNB-75 CNS; 74.1% in the assay on SNB-19 CNS; 29.3% in the assay on U251 CNS; 25.9% in the assay on PC-3 prostate. For the same compound, the growth is 46.7% in the assay on SK-MEL-5 melanoma; 59.6% in the assay on UACC-62 melanoma; 9.02% (active) in the assay on LOX IMVI melanoma; 71.1% in the assay on SK-MEL-28 melanoma; 93.3% with SK-MEL-2 melanoma; 75.9% in the assay with EKVX NSCLC. The growth in the assay on SN12C renal was 59.5%; with UO-31 renal, 37.1%; with TK-10 renal, 69.3%; in the assay with ACHN renal, 44.7%; in the assay on CAKI-1 renal, 40.5%; in the assay with A498 renal it was 68.3%. The growth was 40% with CCRF-CEM leukemia and 11.2% with MOLT-4 leukemia.
Turning to `BrC1=C(Br)C(Br)(Br)C(Br)=C1Br`, the growth in the assay with HCT-15 colon was 60.8%; in the assay on HT29 colon it was 63.9%; in the assay with SNB-75 CNS, 72.7%; with SNB-19 CNS it was 92.3%; with U251 CNS, 91.9%; in the assay on PC-3 prostate, 84.6%. In addition, the growth was 102% in the assay on SK-MEL-5 melanoma; 71% in the assay on UACC-62 melanoma; 45.5% in the assay with LOX IMVI melanoma; 93% in the assay on SK-MEL-28 melanoma; 95.3% with SK-MEL-2 melanoma; 109% in the assay on EKVX NSCLC. The growth with SN12C renal was 86.2%; with UO-31 renal, 79.3%; with TK-10 renal, 97.8%; in the assay on ACHN renal, 88.5%; with CAKI-1 renal, 87.3%; with A498 renal it was 109%. Moreover, the growth is 17.5% in the assay with CCRF-CEM leukemia and 17.1% with MOLT-4 leukemia.
As for `C#CCn1cnc2cnc(Nc3cccc(NC(=O)CCl)c3)nc21`, the growth was 6.26% [6.25 µM] (active) with HCT-15 colon; 0.208% [6.25 µM] (active) with HT29 colon; -28.7% [6.25 µM] (active) with SNB-75 CNS; 11.5% [6.25 µM] with SNB-19 CNS; -49.2% [6.25 µM] (active) with U251 CNS; 18.9% [6.25 µM] in the assay on PC-3 prostate. The growth in the assay on SK-MEL-5 melanoma was -59.4% [6.25 µM] (active); in the assay with UACC-62 melanoma it was -23.1% [6.25 µM] (active); with LOX IMVI melanoma it was -48.6% [6.25 µM] (active); in the assay with SK-MEL-28 melanoma, 14.5% [6.25 µM]; in the assay with SK-MEL-2 melanoma, -14.1% [6.25 µM] (active); in the assay on EKVX NSCLC, 69.1% [6.25 µM]. For the same compound, the growth in the assay with SN12C renal is 6.82% [6.25 µM] (active); in the assay with UO-31 renal, -71.1% [6.25 µM] (active); in the assay on TK-10 renal, -5.69% [6.25 µM] (active); in the assay with ACHN renal, -39.9% [6.25 µM] (active); with CAKI-1 renal, -34.2% [6.25 µM] (active); with A498 renal, -42.2% [6.25 µM] (active). The growth was 1.51% [6.25 µM] (active) in the assay with CCRF-CEM leukemia and 0.772% [6.25 µM] (active) with MOLT-4 leukemia.
For `CCCCC(NC(=O)CN1C(=O)/C(=C/C(C)=C/c2ccccc2)SC1=S)C(=O)O` (stereo not given), the growth was 108% in the assay on HCT-15 colon; 120% in the assay with HT29 colon; 98.7% with SNB-75 CNS; 95.7% with SNB-19 CNS; 110% in the assay with U251 CNS; 107% in the assay with PC-3 prostate. For the same compound, the growth in the assay on SK-MEL-5 melanoma was 101%; in the assay on UACC-62 melanoma it was 92.7%; in the assay on LOX IMVI melanoma, 94.7%; in the assay with SK-MEL-28 melanoma, 104%; with SK-MEL-2 melanoma, 113%; in the assay with EKVX NSCLC, 98.6%. In addition, the growth with SN12C renal was 95.5%; in the assay on UO-31 renal, 82.9%; with TK-10 renal, 104%; in the assay with ACHN renal, 97.2%; in the assay with CAKI-1 renal, 89.2%; in the assay on A498 renal it was 68%. The values for the growth in the assay with CCRF-CEM leukemia and in the assay with MOLT-4 leukemia were 105% and 118%, respectively.
